Screening data as filed in PubChem BioAssay.
Sampled rows, rich in hits. Any-hit rate of the full collection: about 1.2%.
BioA inh = BioA (M. tuberculosis) enzyme inhibition; AID 602481; purified M. tuberculosis BioA enzyme, plate reader; inhibition, % at 9.99 µM; 360,000 tested, 0.096% active; in the data active = inhibition above about 40%; inconclusive = no clear call, values can overlap the other calls
Y pestis TopoI = blocks Yersinia pestis topoisomerase I activity; Y. pestis Topo-I cleavage product accumulation, plate reader; activity, % at 10 µM; 360,000 tested, 0.064% active; AID 504884; in the data active = activity above about 50%, passing the limit was not always enough; inconclusive = no clear call, values can overlap the other calls
PrP UTR inh = inhibition of PrP 5' UTR reporter expression | cell-based PrP 5' UTR mRNA reporter, plate reader | inhibition, % (concentration not given with the values) | 340,000 tested, 0.35% active | AID 488862; in the data active = inhibition above about 52%; note: 0 = median of the neutral control wells
PfHsp40 yeast = restores yeast growth despite PfHsp40 toxicity; S. cerevisiae expressing PfHsp40, growth rescue, ATP luminescence; growth rescue, % at 12.5 µM; 340,000 tested, 0.68% active; AID 504582; in the data active = growth rescue above about 28%, passing the limit was not always enough; inconclusive = no clear call, values can overlap the other calls;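 note: yeast W303a lacking pdr1 and pdr3 grown in galactose medium; growth measured after three days at 30 °C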
TcdB inh = TcdB glycohydrolase inhibition; AID 652162; inhibition, % at 9.99 µM; P18177; 350,000 tested, 0.24% active; TcdB glycohydrolase enzymatic assay, plate reader; in the data active = inhibition above about 10%
FadD28 FP inh = blocks FadD28 binding to the bisubstrate probe; fluorescence polarization; inhibition, % at 12.5 µM; 360,000 tested, 0.22% active; in the data active = inhibition above about 8.5%, passing the limit was not always enough; inconclusive = no clear call, values can overlap the other calls
Numbers without * were called inactive; u = inconclusive; x = no result shown.

SMILES	BioA inh	Y pestis TopoI	PrP UTR inh	PfHsp40 yeast	TcdB inh	FadD28 FP inh
C[C@@H]1CCCCO[C@H](CN(C)C(=O)C2CCCCC2)[C@H](C)CN([C@@H](C)CO)C(=O)c2cc(NC(=O)CCC(F)(F)F)ccc2O1	7	x	x	x	0	x
O=C(N/N=C/c1c(O)n(-c2ccccc2Cl)c(=O)c2ccccc12)c1cccnc1	x	2	0	98*	1	7
Cc1ccsc1/C=C/c1ccc2cccc(O)c2n1	-2	12	-55	446*	x	-4
Cc1ccc(S(=O)(=O)NC[C@H]2CC[C@H]3[C@H](CN3Cc3cc(-c4ccccc4)on3)O2)cc1	x	x	x	x	0	x
CO[C@H]1CN(C)C(=O)c2ccc(NS(=O)(=O)c3ccc(Cl)cc3)cc2OC[C@@H](C)N(C)C[C@H]1C	0	x	x	x	-1	x
CN1/C(=C\C=O)C(C)(C)c2ccccc21	x	4	-14	0	0	1
CC(=O)Oc1c(S(=O)(=O)c2ccccc2)c(C)nn1C(C)(C)C	x	4	-93	0	x	-4
COc1ccc(/C=N\NC(=O)C2COc3ccccc3O2)cc1O (stereo not given)	x	0	-32	0	5	-2
Cc1ccc2nc(Cl)c3nnnn3c2c1	-5	-1	-2	85*	x	-1
CCCCCCC(=O)Oc1cccc(C2=CC(=O)CC(C)(C)C2=O)c1	2	55*	x	x	2	-1
Cn1cc(C(=O)OCC(=O)NC2(C#N)CCCC2)c2ccccc21	-2	-1	-18	66*	0	-1
Cc1ccc(-c2cc(C(=O)Nc3ccc(S(=O)(=O)Nc4onc(C)c4C)cc3)[nH]n2)c(O)c1	3	-3	-15	-1	1	14*
C=CCc1ccc(OCC(O)COc2ccc(CC=C)cc2OC)c(OC)c1	14	13	-4	46*	x	-1
S=C(NN=C(c1ccccc1)c1ccccn1)N(Cc1ccccn1)Cc1ccccn1	x	29	9	135*	-2	-1
O=C(COC(=O)C1CCN(c2ccc(C(F)(F)F)cn2)CC1)c1ccccc1Cl	0	52*	-21	1	6	1
COc1ccc([N+](=O)[O-])cc1NC(=O)COC(=O)c1ccccc1C(=O)c1ccccc1	0	-2	3	-1	x	-2
O=C(O)C1C(=O)NCC1c1ccccc1 (stereo not given)	x	3	-13	-1	24*	-4
Cc1c(N(C)C(=O)c2ccco2)c(=O)n(-c2ccccc2)n1C	1	2	-13	3	x	-1
CC(=O)Nc1ccc(S(=O)(=O)Nc2nc3ccccc3nc2Nc2ccc(O)c(C(=O)O)c2)cc1	-14	-3	-11	2	2	13*
CCCNC(=O)N1CC[C@@H]2[C@@H](CO)N(C)c3ccc(-c4ccc(F)cc4)cc3[C@@H]21	11	x	x	x	12*	x
COc1cc2ccccc2cc1C(=O)OCC(=O)N(CC(C)C)c1c(N)n(Cc2ccccc2)c(=O)[nH]c1=O	-3	71*	-21	1	2	6
C[C@@H]1CCCCO[C@H](CN(C)C(=O)Nc2ccc(C(F)(F)F)cc2)[C@@H](C)CN([C@H](C)CO)C(=O)c2cc(NC(=O)Nc3ccc(C(F)(F)F)cc3)ccc2O1	1	x	x	x	-7	x
CC(=O)Nc1ccc(SCC(=O)c2c(N)n(Cc3ccccc3)c(=O)n(C)c2=O)cc1	-1	6	-9	0	0	1
CC(=O)Nc1nnc(SCC(=O)Nc2nc(C)cs2)s1	0	-4	-14	-2	2	-4
Cc1cc(/C=N/n2cnnc2)c(C)n1-c1ccc(OCc2ccc(F)cc2)cc1	-2	18	-30	103*	x	-4
SMILES	BioA inh	Y pestis TopoI	PrP UTR inh	PfHsp40 yeast	TcdB inh	FadD28 FP inh
CO[C@@H]1CN(C)C(=O)c2ccc(NC(=O)c3ccccn3)cc2OC[C@@H](C)N(C(=O)C2CCCC2)C[C@H]1C	-3	x	x	x	-3	x
C[C@H]1CN([C@@H](C)CO)C(=O)c2cccc(NC(=O)C3CC3)c2O[C@@H]1CN(C)C(=O)Nc1ccc(F)cc1	-2	x	x	x	0	x
O=C(COc1ccc(Br)cc1)Nc1ccc(-c2nnc(-c3ccco3)o2)cc1	-1	7	-46	1	x	-4
O=C(c1ccc([N+](=O)[O-])o1)N1CCN(Cc2ccccc2)CC1	-1	-2	-1	-1	1	1
CC(C)(C)c1ccc(-n2nc(C#N)c(Cl)cc2=O)cc1	x	-1	-76	146*	1	1
C[C@H](CO)N1C[C@H](C)[C@@H](CN(C)C(=O)c2cccnc2)Oc2ncc(C#CCN(C)C)cc2C1=O	2	x	x	x	0	x
C=C(CCO)C1=CCN(S(=O)C(C)(C)C)[C@@H]1CCO (stereo not given in full)	-1	1	-17	0	0	-2
COc1ccc(S(=O)(=O)NCc2cc(=O)n(C)c(=O)n2C)cc1C	0	4	-19	41*	0	-3
O=[N+]([O-])c1ccc(N=Nc2ccc(O)cc2O)cc1	0	-7	-36	-1	x	-3
Cc1cc(C)cc(N=C2NC(=O)CS2)c1	1	-17	-22	-1	13*	-3
CCOC(=O)c1c(C)[nH]c(C(=O)N/N=C/c2cc([N+](=O)[O-])ccc2O)c1C	-1	-5	-1	-2	1	-1
CCOc1cc(S(=O)(=O)NC2CCCCC2)ccc1F	0	-3	-34	89*	x	-3
CCCCN1C(C)=CC(=C2C(=O)c3ccccc3C2=O)C=C1C	x	17	9	0	2	2
CCNC(=O)[C@@H]1[C@@H](CO)[C@@H]2Cn3c(ccc(-c4ccccc4)c3=O)[C@@H]2N1CC	0	x	x	x	-8	x
C=CCc1cccc(/C=N/NC(=O)CCCNc2ccc(C)cc2)c1O	x	-3	-16	93*	-1	-3
CC1CCCN(C(=O)CCc2ccccc2)C1 (stereo not given)	x	4	-40	-1	x	2
CN(C)CCNc1ccc(CO)c2sc3ccc(O)cc3c(=O)c12	x	-12	1	-1	25*	-1
C[C@@H]1CN([C@@H](C)CO)C(=O)c2cc(NC(=O)C3CCCCC3)ccc2O[C@H]1CN(C)Cc1ccc(C(=O)O)cc1	0	x	x	x	-1	x
O=C(N[C@H]1CC[C@@H](CC(=O)N2CCc3ccccc3C2)O[C@@H]1CO)C1CC1	-6	x	x	x	-11	x
O=c1c2oc3nc4c(cc3c2ncn1CCCc1ccccc1)CCCC4	x	-2	-41	0	11*	-2
CCOC(=O)c1c(C)[nH]c(C(=O)N/N=C\c2ccccc2O)c1C	1	-2	9	37*	1	-11
COC(=O)C(=N/Nc1ccccc1C(=O)OC)/C(C)=N/O	-1	-1	-2	137*	-2	-1
COC(=O)COc1ccc(Cl)cc1C1Nc2ccccc2C(=O)N1c1ccc(OC)cc1 (stereo not given)	2	6	-12	-1	0	23*
O=C(c1cccc(F)c1)N1CCN(C2CCCCC2)CC1	0	-11	-49	54*	1	-2
